Shown are actives, neighbours in structure and some others; about 3.5% of the full set was active somewhere.
CHRM1 PAM: positive allosteric modulators of human M1 muscarinic receptor. activation, % at 3 µM. CHO-K1 hM1, Fluo-8 calcium fluorescence, ACh EC20; 0% = ACh EC20, 100% = maximal ACh. AID 588819. 0.088% of 360,000 active; in the data active = activation above about 19%, passing the limit was not always enough
Target sequence (P11229 whole entry, looked up): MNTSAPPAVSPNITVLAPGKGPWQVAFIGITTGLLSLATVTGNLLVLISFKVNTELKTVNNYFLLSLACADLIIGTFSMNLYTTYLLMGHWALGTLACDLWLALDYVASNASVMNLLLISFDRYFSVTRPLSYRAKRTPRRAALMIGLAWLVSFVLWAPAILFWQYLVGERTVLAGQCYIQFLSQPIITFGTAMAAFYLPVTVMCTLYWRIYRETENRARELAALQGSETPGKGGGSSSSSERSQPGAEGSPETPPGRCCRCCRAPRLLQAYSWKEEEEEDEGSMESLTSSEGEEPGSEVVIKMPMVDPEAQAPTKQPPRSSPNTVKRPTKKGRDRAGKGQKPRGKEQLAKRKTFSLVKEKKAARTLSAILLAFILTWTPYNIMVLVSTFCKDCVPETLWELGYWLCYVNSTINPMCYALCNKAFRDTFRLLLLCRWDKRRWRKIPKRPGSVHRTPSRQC
M1 ag: activates human CHRM1 receptor; AID 588814; 0.33% of 360,000 active; CHO-K1 hM1, Fluo-8 calcium fluorescence, agonist mode; 0% DMSO, 100% acetylcholine EC100; activation, % at 3 µM; P11229;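 active = activation above the run's mean compound activation plus 3 SD, cut at about 16% in these data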;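 also: peak over basal fluorescence ratio within a 140 s kinetic read after compound addition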
Myeloid diff MLP: promotes myeloid progenitor differentiation; 1% of 360,000 active; calls only at 10 µM; ER-HoxA9 myeloid progenitors, lysozyme-GFP differentiation, flow cytometry;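 active = normalized GFP-positive differentiation at or above the plate's own cutoff, the solvent-only control mean plus 3 SD; inconclusive = no clear call, values can overlap the other calls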;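 also: cells exposed to compound for four days before flow analysis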
M1 antag: blocks human M1 muscarinic receptor; P11229; CHO-K1 hM1, Fluo-8 calcium fluorescence, ACh EC80 antagonist; inhibition, % at 3 µM; 1.3% of 360,000 active;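 active = percent inhibition above its own plate's cutoff, namely the mean of that plate's compound wells plus 3 SD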;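 also: peak over basal fluorescence ratio during 140 s after agonist addition; 0% = ACh EC80 plus DMSO and 100% = DMSO alone without agonist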
ATG4B inhibitor: inhibitors of human ATG4B cysteine protease; ATG4B cleavage of LC3-PLA2, NBD-HPC fluorescence, 1 h; inhibition, % at 8.33 µM; 0.51% of 340,000 active; in the data active = inhibition above about 40%
SKN-1 block: inhibitors of C. elegans SKN-1 | C. elegans VP596 Pgst-4::GFP/RFP ratio, acrylamide-induced, 24 h | inhibition, % at 21.8 µM | 0.49% of 360,000 active | AID 624304;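 active = interference check ratio from 0.5 to 1.5 plus GFP to RFP signal ratio inhibition reaching or exceeding a fixed threshold, cut at about 30% in these data, passing the limit was not always enough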
The depositor's hits bear a star; i = inactive; u = inconclusive; x = no result given; + = active, no number.

SMILES	CHRM1 PAM	M1 ag	Myeloid diff MLP	M1 antag	ATG4B inhibitor	SKN-1 block
c1ccc(-n2ncc3c(NCc4ccco4)ncnc32)cc1	3.0	-3.3	i	-28.6	-5.0	10.2
Clc1ccc(OCCN2CCCCC2)cc1Cl	-17.2	-11.9	i	29.3*	5.1	7.6
N#CCc1ccc(Oc2ncc(C(F)(F)F)cc2Cl)cc1	11.1	-8.9	i	-14.6	1.2	6.3
CN=C1c2cc3cc(OC)ccc3n2CCN1C	8.5	-6.4	+	-10.0	1.0	33.8
Cc1nn(C)c(C)c1CNC(=O)Nc1cccc(Cl)c1C	-0.5	-5.9	i	14.1	3.4	-3.4
COc1cccc(Nc2nc(C(N)CCc3ccccc3)cs2)n1 (stereo not drawn)	3.9	9.6	i	0.7	x	-1.8
CCOc1ccc(-c2c(C(=O)N/N=C/c3ccc(C)cc3)nnn2-c2nonc2N)cc1	18.2	18.6*	i	-15.3	-16.0	11.4
C=CCn1c(N)c(C(=O)Nc2cccc(C)c2)c2nc3ccccc3nc21	15.7	0.6	i	-12.6	-23.1	2.1
CCCOc1ccc(OC(=O)Cc2ccc(OC)c(S(=O)(=O)N3CCOCC3)c2)cc1	16.5	1.7	+	-1.8	0.7	-6.0
O=C(O)C1Oc2cc3ccccc3cc2O1	9.0	-4.6	x	-5.5	-6.0	16.8
Cc1ccc(NC(=O)c2ccc(COc3ccccc3[N+](=O)[O-])o2)nc1	-6.0	-6.8	+	11.3	20.5	12.4
Cc1cccn2c(/C=N/OCc3cccc(F)c3)c(-c3ccc(Cl)cc3)nc12	5.4	-0.5	i	-26.7	10.7	31.1
O=C(c1ccncc1)N(c1ccc(N2CCOCC2)cc1)C(c1ccccc1)c1nc2ccccc2[nH]1 (stereo not drawn)	3.7	-4.9	i	1.2	x	3.8
COC(=O)c1cnc2ccccc2n1	0.4	-2.9	i	-16.9	-11.3	4.3
Nc1nnc(Cc2ccc(Cl)c(Cl)c2)s1	15.3	-1.6	i	-14.0	37.8	-6.3
Cn1c(SCC(=O)N2c3ccccc3Sc3ccc(Cl)cc32)nnc1-c1ccco1	-11.7	-13.5	i	-2.8	-13.3	3.5
CN=C1c2cc3c(Br)c(OC)ccc3n2CCN1C	5.7	-7.7	i	-9.4	-6.0	-2.7
COc1ccc(C(=O)NC(=S)Nc2ccc(S(N)(=O)=O)cc2)cc1	13.8	-9.4	i	-8.3	-3.8	-8.5
Cc1c(C)n(Cc2ccccc2)c2ncnc(Cl)c12	-19.3	-1.3	i	35.1*	-6.8	11.2
CCCCCCC(C)OC(=O)Nc1cccc2ccccc12 (stereo not drawn)	-1.8	-6.7	i	-1.3	-5.7	30.4
O=C(NOCc1ccccc1)c1ccc(Cl)cc1	-22.1	-7.0	i	40.9*	0.7	-17.6
CCOC(=O)C1(CCOc2ccccc2)CCN(Cc2ccc(C(=O)OC)cc2)CC1	-23.1	-3.5	i	42.1*	-0.8	0.4
OCCC1CN(CC(c2ccccc2)c2ccccc2)CCN1C1CCCC1 (stereo not drawn)	-32.2	-14.4	i	26.8*	0.8	0.3
CCOc1ccc(CN2CCCC(N3CCN(c4ccc(OC)cc4)CC3)C2)cc1 (stereo not drawn)	-19.2	-8.6	i	34.5*	2.5	10.3
Cn1nc(C(F)(F)F)c(-c2cccc(C(F)(F)F)c2)c1NC(=O)Nc1ccc(F)cc1	-19.0	3.2	i	37.6*	8.1	2.3
SMILES	CHRM1 PAM	M1 ag	Myeloid diff MLP	M1 antag	ATG4B inhibitor	SKN-1 block
Cc1cc(C)cc(NC(=S)N2CCC(N(C)CC3CCCO3)CC2)c1 (stereo not drawn)	2.2	-4.5	i	-2.6	7.9	-7.2
O=C(NCC(c1ccco1)N1CCCC1)c1ccccc1Sc1ccc(C(F)(F)F)cc1[N+](=O)[O-] (stereo not drawn)	-27.5	-7.9	i	94.6*	0.9	9.4
O=C1/C(=C/c2ccc([N+](=O)[O-])cc2)C=C(c2ccccc2)N1c1ccccc1	3.1	2.7	i	3.5	-9.8	8.7
Cc1cc2oc(=O)cc(CN3CCN(c4ccc(Cl)c(Cl)c4)CC3)c2cc1Cl	9.1	8.0	i	4.7	x	-2.1
Fc1ccc(-c2nnc(Cc3nnc(-c4ccc(F)cc4)o3)o2)cc1	5.5	-6.5	i	-7.9	-17.5	-11.1
COC(=O)C1(C(=O)OC)C2C(=O)C3C(C21)C3(C(=O)OC(C)(C)C)C(=O)OC(C)(C)C (stereo not drawn)	1.5	-0.9	i	-5.9	x	-1.2
CCc1ccc(OCc2cccc(C(=O)N/N=C\c3cnn(C)c3C)c2)cc1	7.5	0.2	+	-10.6	3.7	-4.1
CCCn1nc(CC(=O)O)c2ccccc2c1=O	5.0	-0.3	i	-31.4	-1.8	-4.6
O=C(NC1CCCCC1)c1cc2ccccc2cc1O	23.6*	1.3	i	-25.1	5.3	0.0
c1ccc(-c2csc(-c3ccncc3)n2)cc1	3.7	-4.5	i	-5.8	-2.0	69.8*
COc1cc(C2Nc3ccccc3C(=O)N2NS(C)(=O)=O)c([N+](=O)[O-])cc1OC (stereo not drawn)	27.3*	-3.1	i	-4.0	-4.8	5.0
CCSc1nnc(SCC(=O)c2c(N)n(C)c(=O)n(C)c2=O)s1	4.5	2.1	i	5.2	1.1	-5.8
CC(C)C(N)c1csc(NC(=O)Nc2cccc(Cl)c2)n1 (stereo not drawn)	7.7	-1.6	+	-7.1	x	-2.6
Cc1nc2ccc(S(=O)(=O)Nc3cccc(-c4nc5cccnc5s4)c3C)cc2s1	-19.1	1.7	i	39.2*	-8.5	10.6
Cc1cccc(S(=O)(=O)N(C)C[C@H]2OCc3cnnn3CCCC(=O)N([C@H](C)CO)C[C@@H]2C)c1	7.8	-3.8	i	-14.9	x	-6.0
CCCCN(CC)CCCNC(=O)c1cn(CC)c2ccc(S(=O)(=O)N3CCc4ccccc4C3)cc2c1=O	-12.9	-6.0	i	17.8	10.3	-10.0
CCN(Cc1ccccc1)C(=O)c1ccc(CS(=O)c2ccccc2C)o1 (stereo not drawn)	4.2	-2.4	i	-4.1	3.8	5.1
C[C@H](CO)N1C[C@H](C)[C@@H](CN(C)Cc2ccc3c(c2)OCO3)Oc2c(NC(=O)Cc3ccccc3)cccc2C1=O	-2.2	-6.3	i	2.5	-16.0	12.2
COc1ccc(CC(=O)NC(=S)Nc2ccc(S(=O)(=O)NC(C)(C)C)cc2)cc1	8.5	23.6*	i	-14.7	-16.1	-0.6

Compound activity: PubChem, several laboratories
